Reference: PubChem BioAssay (NCATS)
Inconclusive results are not listed. Calls of active or inactive are those of the source. Unless noted, the call rests on the fitted dose curve; in most records, active means well fitted cell-killing curve with a large enough effect; inconclusive means small, poorly fitted or top-dose-only effect, or effect the other way; inactive means no such curve, though single readings can be large or run the other way.

Legend:
[1] = Quantitative High-Throughput drug screen in 47 multiple myeloma cell lines against the NCATS MIPE library collection: OCIMY5_PLB cell viability assay (AID 1918988); further: nearly all actives have a fitted effect of over 65% in size; further: potency means the concentration at half of the fitted maximal effect
Summary of the method: (§1)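 Readout: median RLU from CellTiter-Glo after 5 min at room temperature. Preceding step was 48 h drug treatment of 500 cells/well at 37 °C, 5% CO2, with DMSO-only and media-only control wells.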

[2] = Quantitative High-Throughput drug screen in 47 multiple myeloma cell lines against the NCATS MIPE library collection: OPM1_PLB cell viability assay (AID 1918989); further: nearly all actives have a fitted effect of over 40% in size; further: potency means the concentration at half of the fitted maximal effect
Summary of the method: as §1

[3] = Quantitative High-Throughput drug screen in 47 multiple myeloma cell lines against the NCATS MIPE library collection: SKMM1_PLB cell viability assay (AID 1919863); conditions: SKMM1 myeloma viability, CellTiter-Glo ATP, 48 h; viability: stronger effect = lower value; further: nearly all actives have a fitted effect of over 35% in size; further: potency means the concentration at half of the fitted maximal effect
Summary of the method: as §1

[4] = Quantitative High-Throughput drug screen in 47 multiple myeloma cell lines against the NCATS MIPE library collection: XG6_PLB cell viability assay (AID 1919865); further: nearly all actives have a fitted effect of over 40% in size; further: potency means the concentration at half of the fitted maximal effect
Summary of the method: as §1

[5] = Quantitative High-Throughput drug screen in 47 multiple myeloma cell lines against the NCATS MIPE library collection: XG1_PLB cell viability assay (AID 1919866); further: nearly all actives have a fitted effect of over 35% in size; further: potency means the concentration at half of the fitted maximal effect
Summary of the method: as §1

[6] = Quantitative High-Throughput drug screen in 47 multiple myeloma cell lines against the NCATS MIPE library collection: PCM6_Riken cell viability assay (AID 1919870); further: nearly all actives have a fitted effect of over 30% in size; further: potency means the concentration at half of the fitted maximal effect
Summary of the method: as §1

[7] = Quantitative High-Throughput drug screen in 47 multiple myeloma cell lines against the NCATS MIPE library collection: OPM2_DSMZ cell viability assay (AID 1919872); further: nearly all actives have a fitted effect of over 30% in size; further: potency means the concentration at half of the fitted maximal effect
Summary of the method: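 We plated 500 myeloma cells per well, pinned in MIPE 4.0 compounds, and incubated for 48 hours at 37C. ATP was then quantified with CellTiter-Glo, with DMSO and media-only wells defining 100% and 0%.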

[8] = Quantitative High-Throughput drug screen in 47 multiple myeloma cell lines against the NCATS MIPE library collection: KMS11_JCRBsus cell viability assay (AID 1919873); further: nearly all actives have a fitted effect of over 50% in size; further: potency means the concentration at half of the fitted maximal effect
Summary of the method: as §1

[9] = Quantitative High-Throughput drug screen in 47 multiple myeloma cell lines against the NCATS MIPE library collection: KMS28BM_JCRB cell viability assay (AID 1919874); further: nearly all actives have a fitted effect of over 35% in size; further: potency means the concentration at half of the fitted maximal effect
Summary of the method: as §1

[10] = qHTS for identification of novel therapeutic agents for treatment of microphthalmiaassociated transcription factor (MiT) renal cell carcinoma (RCC) (AID 1963991); conditions: CellTiter-Glo, 48 h, stronger effect = lower value
Summary of the method: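 Three TFE3-fusion RCC cell lines (UOK109, UOK124, UOK145), 500 cells/well, were exposed to the 1912-compound MIPE 4.0 library for 48 hours at 37 C. Viability was read by CellTiter-Glo luminescence, normalised to DMSO (100%) and empty wells (0%), with 11-concentration curve fits.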

[11] = Quantitative High-Throughput drug screen in 47 multiple myeloma cell lines against the NCATS MIPE library collection: U266_ATCC cell viability assay (AID 1919864); further: nearly all actives have a fitted effect of over 35% in size; further: potency means the concentration at half of the fitted maximal effect
Summary of the method: as §1

[12] = Quantitative High-Throughput drug screen in 47 multiple myeloma cell lines against the NCATS MIPE library collection: PE2_PLB cell viability assay (AID 1919869); further: nearly all actives have a fitted effect of over 35% in size; further: potency means the concentration at half of the fitted maximal effect
Summary of the method: as §1

[13] = qHTS drug screen for cell cycle checkpoint inhibitors in PARPi-resistant BRCA-mutant ovarian cancer cell lines. (AID 1963452; calls by dose curve); conditions: PEO1/OlaR viability, CellTiter-Glo luminescence, 96 h, stronger effect = lower value
Summary of the method: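 PEO1, PEO4 and PEO1/OlaR ovarian cancer cells, 600 per well, exposed 96 h at 37C to a dilution series. Viability read by CellTiter-Glo luminescence, normalized to DMSO and empty wells; activity summarized as Z-AUC.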

[14] = Quantitative High-Throughput drug screen in 47 multiple myeloma cell lines against the NCATS MIPE library collection: VP6_DJ cell viability assay (AID 1919867); further: nearly all actives have a fitted effect of over 40% in size; further: potency means the concentration at half of the fitted maximal effect
Summary of the method: as §1

[15] = Quantitative High-Throughput drug screen in 47 multiple myeloma cell lines against the NCATS MIPE library collection: UTMC2_PLB cell viability assay (AID 1919868); conditions: CellTiter-Glo ATP luminescence, 48 h; viability (% of DMSO control): at 45.8 µM (top of the series); further: nearly all actives have a fitted effect of over 55% in size; further: potency means the concentration at half of the fitted maximal effect
Summary of the method: as §1

[16] = TFE3-RCC UOK109 viability, measured here: UOK109 Z-AUC
[17] = TFE3-RCC viability, measured here: UOK124 Z-AUC
[18] = TFE3-RCC viability, measured here: UOK145 Z-AUC
[19] = measured here: PEO1 parental Z-AUC

With `CC1=NN=C(c2ccc(N)cc2)c2cc3c(cc2C1)OCO3` the Potency [1] was 18.7 µM (active), the Potency [2] was “inactive” and the viability [3] was 125% (inactive). The Potency [4] was “inactive”, the Potency [5] was “inactive” and the Potency [6] was “inactive”. For the same compound, the Potency [7] was “inactive”, the Potency [8] was “inactive” and the Potency [9] was “inactive”. For the same compound, the z-score [10, 16] was 0.644, the z-score [10, 17] was 0.871 and the z-score [10, 18] was 0.714.

For `CCCN1CCO[C@@H]2c3cc(O)ccc3OC[C@@H]21`, the Potency [1] was 18.7 µM (active), the Potency [2] was “inactive” and the Potency [11] was “inactive”. The Potency [12] was “inactive”, the Potency [7] was “inactive” and the Potency [8] was “inactive”. For the same compound, the z-score [10, 16] was 0.649, the z-score [10, 17] was 0.425 and the z-score [10, 18] was 0.561.

With `CCN1C[C@]2(OC(=O)c3ccccc3NC(C)=O)CC[C@H](OC)[C@@]34[C@H]5CC6[C@@H](OC)C[C@](O)(C(C[C@@H]23)[C@@H]14)[C@@]5(O)[C@@H]6OC` the Potency [1] was “inactive”, the Potency [2] was “inactive” and the Potency [11] was “inactive”. For the same compound, the Potency [12] was “inactive”, the Potency [7] was “inactive” and the Potency [8] was “inactive”. For the same compound, the Potency [9] was “inactive”, the Z-AUC [13] was 0.577 (inactive) and the Z-AUC [13, 19] was 1.09. It also gave a Z-AUC ([13]; measured here: PEO4 Z-AUC) of 1.24, a z-score [10, 16] of 0.543 and a z-score [10, 17] of 0.783. The z-score [10, 18] was 0.781.

In the case of `CN(C)NC(=O)CCC(=O)O`, the Potency [2] is reported as “inactive”, the viability [3] is reported as 111% (inactive) and the Potency [5] is reported as 26.4 µM (active). For the same compound, the Potency [14] was 16.6 µM (active), the Potency [15] was 0.0372 µM (active) and the Potency [6] was 20.9 µM (active). The Potency [7] was “inactive”, the Potency [8] was “inactive” and the Z-AUC [13] was 1.04 (inactive). For the same compound, the Z-AUC [13, 19] was 0.492, the Z-AUC ([13]; measured here: PEO4 Z-AUC) was 0.93 and the z-score [10, 16] was 0.632. The z-score [10, 17] was 0.666 and the z-score [10, 18] was -0.178.

With `COC1=CC(C)=C[C@@H](C)[C@@H](O)[C@@H](C)CC(C)=CC=C[C@H](OC)[C@H]([C@@H](C)[C@@H](O)[C@H](C)[C@@]2(O)C[C@@H](O)[C@H](C)[C@@H](C(C)C)O2)OC1=O` the Potency [2] was 0.0235 µM (active), the Potency [4] was 0.001 µM (active) and the Potency [15] was 0.001 µM (active). The Potency [8] was 0.0019 µM (active) and the Potency [9] was 20.9 µM (active).

With `CC(=O)Nc1ccc(OC[C@](C)(O)C(=O)Nc2ccc([N+](=O)[O-])c(C(F)(F)F)c2)cc1` the Potency [2] was “inactive”, the Potency [5] was “inactive” and the Potency [15] was “inactive”. The Z-AUC [13] was -0.618 (inactive), the Z-AUC [13, 19] was -0.737 and the Z-AUC ([13]; measured here: PEO4 Z-AUC) was -0.359.

With `c1cc2c(cc1[C@H]1OC[C@H]3[C@H]1CO[C@H]3c1ccc3c(c1)OCO3)OCO2` the Potency [2] was “inactive”, the viability [3] was 134% (inactive) and the Potency [4] was 26.4 µM (active). The Potency [5] was “inactive”, the Potency [14] was “inactive” and the Potency [6] was “inactive”. For the same compound, the Potency [7] was “inactive”, the Potency [8] was “inactive” and the Potency [9] was “inactive”. For the same compound, the z-score [10, 16] was 0.442, the z-score [10, 17] was 0.255 and the z-score [10, 18] was 0.142.

With `CC(C)N(CCNC(=O)CN1CCCC1=O)C(C)C` the Potency [2] was “inactive”, the Potency [11] was “inactive” and the Potency [15] was “inactive”. The Potency [12] was “inactive”, the Potency [7] was “inactive” and the Potency [8] was “inactive”. The Potency [9] was “inactive”, the z-score [10, 16] was 0.955 and the z-score [10, 17] was 0.437. For the same compound, the z-score [10, 18] was 0.681.

With `C=C[C@@H]1CN2CCC1C[C@H]2[C@H](O)c1ccnc2ccccc12` (stereo partly drawn) the Potency [2] was 16.6 µM (active), the Potency [3] was 20.9 µM (active) and the Potency [11] was 20.9 µM (active). The Potency [5] was 16.6 µM (active), the Potency [14] was 26.4 µM (active) and the Potency [6] was 14.8 µM (active).

In the case of `CC(=CCCC1=CCC(C2=CC(=O)OC2O)OC1O)CCC1=C(C)CCCC1(C)C` (stereo not drawn), the Potency [2] is reported as 11.8 µM (active), the viability [3] is reported as 104% (inactive) and the Potency [11] is reported as 18.7 µM (active). The Potency [4] was 16.6 µM (active), the Potency [14] was 4.18 µM (active) and the Potency [7] was “inactive”. The Potency [9] was 2.64 µM (active), the z-score [10, 16] was 0.667 and the z-score [10, 17] was 0.534. The z-score [10, 18] was -0.0671.

For `CC1(N2CCC(n3c([C@@H]4CCCNC4)nc4ccccc43)CC2)CCCCCCC1`, the Potency [2] was 7.43 µM (active), the Potency [11] was 5.26 µM (active) and the Potency [14] was 14.8 µM (active). The Potency [12] was 16.6 µM (active), the Potency [6] was 14.8 µM (active) and the Potency [7] was 18.7 µM (active). The Potency [8] was 13.2 µM (active), the Potency [9] was 23.5 µM (active) and the Z-AUC [13] was 1.01 (inactive). For the same compound, the Z-AUC [13, 19] was 0.227 and the Z-AUC ([13]; measured here: PEO4 Z-AUC) was 0.462.

In the case of `C[C@@H]1CC[C@H]2[C@@H](C)C(=O)O[C@@H]3O[C@@]4(C)CC[C@H]1[C@]32OO4`, the viability [3] is reported as 103% (inactive), the Potency [11] is reported as “inactive” and the Potency [6] is reported as 6.62 µM (active). For the same compound, the Potency [7] was 0.264 µM (active) and the Potency [8] was “inactive”.

In the case of `CCOP(=O)(OCC)C(C)NC(=O)N(CCCl)N=O` (stereo not drawn), the Potency [2] is reported as “inactive”, the Potency [11] is reported as “inactive” and the Potency [15] is reported as “inactive”. The Potency [12] was “inactive”, the Potency [8] was “inactive” and the Potency [9] was “inactive”. The Z-AUC [13] was 1.21 (inactive), the Z-AUC [13, 19] was 0.417 and the Z-AUC ([13]; measured here: PEO4 Z-AUC) was 0.472.

In the case of `CC[C@@H](C(N)=O)N1CCCC1=O`, the Potency [2] is reported as 26.4 µM (active), the Potency [11] is reported as “inactive” and the Potency [5] is reported as 23.5 µM (active). For the same compound, the Potency [7] was “inactive”, the Potency [8] was “inactive” and the Potency [9] was “inactive”. The Z-AUC [13] was -0.418 (inactive), the Z-AUC [13, 19] was -0.901 and the Z-AUC ([13]; measured here: PEO4 Z-AUC) was -0.237. For the same compound, the z-score [10, 16] was 1.12, the z-score [10, 17] was 0.779 and the z-score [10, 18] was 0.655.

With `CC(C)(O)C(=O)Nc1ccc([N+](=O)[O-])c(C(F)(F)F)c1` the Potency [2] was 20.9 µM (active), the Potency [11] was 18.7 µM (active) and the Potency [4] was 3.32 µM (active). The Potency [5] was 8.33 µM (active), the Potency [14] was 8.33 µM (active) and the Potency [6] was 8.33 µM (active). For the same compound, the Potency [7] was “inactive”, the Z-AUC [13] was 1.27 (inactive) and the Z-AUC [13, 19] was 0.567. The Z-AUC ([13]; measured here: PEO4 Z-AUC) was 0.85.

For `O=C(Oc1ccc([N+](=O)[O-])cc1)N1CCC(C(O)(c2ccc3c(c2)OCO3)c2ccc3c(c2)OCO3)CC1`, the Potency [1] was “inactive”, the viability [3] was 123% (inactive) and the Potency [14] was “inactive”. For the same compound, the Potency [7] was “inactive”, the Potency [8] was “inactive” and the Potency [9] was “inactive”. The Z-AUC [13] was 0.0942 (inactive), the Z-AUC [13, 19] was 0.266 and the Z-AUC ([13]; measured here: PEO4 Z-AUC) was 0.407.
